Inconclusive results are not listed. A number with no mark means an inactive call. Active and inactive are the calls of the source. Calls follow the shape of the full dose curve.
experiment: VSV-G qHTS counterscreen for inhibitors of MERS-S pseudo-typed particle cell entry; details: VSV-G pseudotyped particle cell entry, luciferase counterscreen; series mostly up to 57.1 µM; activity, negative = inhibition: at the top concentration

SMILES | Potency | activity, negative = inhibition [%]
COc1cc2nccc(Oc3ccc(NC(=O)NC4CC4)c(Cl)c3)c2cc1C(N)=O | 17100 nM (active) | 
Cc1oncc1C(=O)Nc1ccc(C(F)(F)F)cc1 |  | 0
CCCCCCCCCCCC[n+]1ccc2ccccc2c1 | 1520 nM (active) | 
COc1cccc2c1C(=O)c1c(O)c3c(c(O)c1C2=O)C[C@@](O)(C(=O)CO)CC3OC1CC(N2CCOC(OC)C2)C(O)C(C)O1 (stereo not given in full) | 152 nM (active) | 
O=C(Nc1ccc([N+](=O)[O-])cc1Cl)c1cc(Cl)ccc1O | 607 nM (active) | 
CC(=O)N1CCN(c2ccc(OC[C@H]3CO[C@](Cn4ccnc4)(c4ccc(Cl)cc4Cl)O3)cc2)CC1 | 7640 nM (active) | 
CN(C/C=C/c1ccccc1)Cc1cccc2ccccc12 |  | -16.4
CC(C)(C)C(=O)OCOP(=O)(COCCn1cnc2c(N)ncnc21)OCOC(=O)C(C)(C)C | 42.9 nM (active) | 
COC(=O)C1=C(C)NC(C)=C(C(=O)OCC(C)C)C1c1ccccc1[N+](=O)[O-] (stereo not given) | 17100 nM (active) | 
O=c1ccc2ccccc2o1 |  | 0
